Measured values taken from the supplement of paper PMC10981050.
Values joined by “and” are separate entries in the source; they are usually repeats but may differ in a detail not shown here. Equal values may be shown once. Where a name gives a salt, the structure may show the parent alone.

Columns and labels:
Experiment in all cases: cell viability relative to vehicle control; higher = less cytotoxic
Details in all cases: 10 µM
K562 = test system: K562
Summary of the method: (§1)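 Four leukaemia lines, as CRISPR-edited mutant clones and isogenic wild-type clones, were tested against Selleck bioactive, kinase and epigenetic probe libraries after removal of identity-inconsistent compounds. Cells were exposed to a single 10 µM dose for 48 h, and CellTiter-Glo luminescence was then read. Viability was calculated relative to the on-plate vehicle control.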

MARIMO = test system: MARIMO
Summary of the method: as §1

MOLM14 = test system: MOLM14
Summary of the method: as §1

OCI-AML2 = test system: OCI-AML2
Summary of the method: as §1

Row | Structure (SMILES) | cell viability (K562; SRSF2 genotype: SRSF2 P95H/wt) | cell viability (K562; SRSF2 genotype: SRSF2 wt/wt) [%] | cell viability (MARIMO; SRSF2 genotype: SRSF2 P95H/wt) [%] | cell viability (MARIMO; SRSF2 genotype: SRSF2 wt/wt) [%] | cell viability (MOLM14; SRSF2 genotype: SRSF2 P95H/wt) [%] | cell viability (MOLM14; SRSF2 genotype: SRSF2 wt/wt) [%] | cell viability (OCI-AML2; SRSF2 genotype: P95H/wt) [%] | cell viability (OCI-AML2; SRSF2 genotype: wt/wt) [%]
1 | CC1(C)S[C@@H]2[C@H](NC(=O)[C@H](N)c3ccccc3)C(=O)N2[C@H]1C(=O)O [Ampicillin sodium] | 99% and 108% | 102 | 109 | 109 | 102 | 107 | 109 | 95.7
2 | COc1cc(O)c(C(=O)Nc2nc(C(=O)NCCN(C(C)C)C(C)C)cs2)cc1OC [Acotiamide] | 101% and 97.3% | 107 | 98 | 108 | 97.5 | 106 | 94.1 | 101
3 | O=C(NC1(c2ccccc2)CC1)c1c(CN2CCC(N3CCCCC3)CC2)c(-c2cccc(C(F)(F)F)c2)nc2cc(Br)ccc12 | 8.23% and 19.8% | 11.8 | 66.8 | 58.4 | 64.9 | 71.4 | 1.08 | 24.1
4 | OCC1(O)COc2cc(O)ccc2-c2cc(O)c(O)cc2C1 (centres undefined) [Protosappanin B] | 93.9% and 95.9% | 95.7 | 100 | 97.1 | 102 | 96.2 | 97.3 | 99.5
5 | CCc1cccc2c3c([nH]c12)C(CC)(CC(=O)O)OCC3 (centres undefined) [Etodolac (Lodine)] | 99.4% and 101% | 92.6 | 89.7 | 96.5 | 93 | 97.8 | 86.8 | 93.7
6 | N#CN=C(NCCCCCCOc1ccc(Cl)cc1)Nc1ccncc1 | 26.1% and 17.5% | 25.9 | 16.8 | 26.9 | 6.24 | 1.39 | 6.42 | 6.39
7 | C[C@@H]1O[C@@H](OC[C@H]2O[C@@H](Oc3cc(O)c4c(=O)cc(-c5ccc(O)cc5)oc4c3)[C@H](O[C@@H]3O[C@@H](C)[C@H](O)[C@@H](O)[C@H]3O)[C@@H](O)[C@@H]2O)[C@H](O)[C@H](O)[C@H]1O [ligustroflavone] | 103% | 106 | 97.1 | 105 | 90.7 | 103 | 107 | 108
8 | CC1(C)C=Cc2c(ccc3c2OC[C@@H](c2ccc(O)cc2O)C3)O1 [Glabridin] | 77.9% and 80.4% | 76.9 | 87.5 | 92.5 | 87.2 | 94.4 | 93.6 | 89.4
9 | CC=C1C(=O)C[C@H]2[C@@H]3CCC4=CC(=O)CC[C@]4(C)[C@H]3CC[C@]12C [Guggulsterone E&Z] | 76% and 84.7% | 79.3 | 61.7 | 72.3 | 80.4 | 89.3 | 71.8 | 76.7
10 | NC12CC3CC(CC(C3)C1)C2 [Amantadine hydrochloride (Symmetrel)] | 99.7% and 116% | 107 | 107 | 103 | 106 | 112 | 111 | 100
11 | CC(C)(C#N)c1cc(Cn2cncn2)cc(C(C)(C)C#N)c1 [Anastrozole] | 102% and 109% | 107 | 97.4 | 105 | 103 | 99.1 | 93.5 | 95.3
12 | CCCCCCCCCCCCCCCCCCCCCC(=O)O [Behenic Acid] | 101% and 91.8% | 103 | 97.7 | 112 | 104 | 108 | 91.8 | 102
13 | Cc1cc(/C=C2/SC(=S)NC2=O)c(C)n1-c1cccnc1 [Optovin] | 85.7% and 83.4% | 85 | 92.2 | 102 | 89.3 | 90.5 | 107 | 97.2
14 | O=C(Nc1ncc(SCCN2CCCC2)s1)[C@]1(c2ccc(S(=O)(=O)C3CC3)cc2)C[C@H]1C1CCCCC1 | 0.72% and 0.66% | 0.58 | 2.32 | 11.5 | 0.59 | 0.51 | 0.46 | 0.55
15 | CC(C)c1c2cc(-c3ccnc(NC4CCC(NC5CCOCC5)CC4)n3)ccc2nn1C (centres undefined) | 10% and 24.4% | 8.4 | 13.4 | 6.58 | 0.76 | 0.31 | 2.85 | 13.2
16 | COc1cn(-c2ccc(-n3cccn3)cc2F)nc(-c2ccnn2-c2ccccc2)c1=O | 103% and 105% | 99.9 | 97.5 | 113 | 107 | 107 | 106 | 117
17 | CN(C)C(=N)NC(=N)N [Metformin hydrochloride (Glucophage)] | 108% | 110 | 108 | 110 | 105 | 104 | 102 | 116
18 | O=C(c1ccc(Cl)cc1)N(Cc1ccccc1)C1CCCCC1 | 86.1% and 92.9% | 92.3 | 75.2 | 84.1 | 78.1 | 94.6 | 72.5 | 81.8
19 | CCCC(CCC)C(=O)O[C@H]1C[C@H]2CC[C@@H](C1)[N+]2(C)C [anisotropine methylbromide] | 101% | 104 | 106 | 107 | 98 | 101 | 106 | 93.6
20 | C[C@@H]1CC[C@@]2(NC1)O[C@H]1C[C@H]3[C@@H]4CC=C5C[C@@H](O[C@@H]6O[C@H](CO)[C@@H](O[C@@H]7O[C@@H](C)[C@H](O)[C@@H](O)[C@H]7O)[C@H](O)[C@H]6O[C@@H]6O[C@@H](C)[C@H](O)[C@@H](O)[C@H]6O)CC[C@]5(C)[C@H]4CC[C@]3(C)[C@H]1[C@@H]2C [Solamargine] | 85.3% and 85.5% | 81.8 | 51.5 | 89.6 | 81.6 | 81.6 | 91 | 87.2
21 | Cc1nnsc1C(=O)Nc1ccc(-n2nc(C(F)(F)F)cc2C(F)(F)F)cc1 | 78.2% and 82% | 76.3 | 86.6 | 98.2 | 107 | 99.1 | 76.6 | 89.2
22 | Nc1[nH]cnc2ncnc1-2 [Adenine hydrochloride] | 127% and 120% | 105 | 98.5 | 111 | 105 | 108 | 114 | 118

Row | Structure (SMILES) | cell viability (K562; SRSF2 genotype: SRSF2 P95H/wt) | cell viability (K562; SRSF2 genotype: SRSF2 wt/wt) [%] | cell viability (MARIMO; SRSF2 genotype: SRSF2 P95H/wt) [%] | cell viability (MARIMO; SRSF2 genotype: SRSF2 wt/wt) [%] | cell viability (MOLM14; SRSF2 genotype: SRSF2 P95H/wt) [%] | cell viability (MOLM14; SRSF2 genotype: SRSF2 wt/wt) [%] | cell viability (OCI-AML2; SRSF2 genotype: P95H/wt) [%] | cell viability (OCI-AML2; SRSF2 genotype: wt/wt) [%]
23 | O=C1c2ccccc2C(=O)c2c1ccc(O)c2O [Alizarin] | 101% and 104% | 101 | 103 | 99.5 | 97 | 102 | 101 | 93
24 | C1CCN2C[C@@H]3C[C@@H](CN4CCCC[C@@H]34)[C@H]2C1 [Sparteine] | 95% and 97.6% | 91.1 | 96.8 | 94.9 | 99 | 94.8 | 97.5 | 94.3
25 | CN[C@@H](C)C(=O)N[C@H](C(=O)N1CCC[C@H]1C(=O)Nc1snnc1-c1ccccc1)C1CCCCC1 | 98.6% and 96.3% | 97.7 | 101 | 105 | 89.6 | 104 | 102 | 123
26 | COc1cc(C(=O)O)ccc1NC(=O)[C@@H]1N[C@@H](CC(C)(C)C)[C@](C#N)(c2ccc(Cl)cc2F)[C@H]1c1cccc(Cl)c1F [Idasanutlin (RG-7388)] | 96.7% and 98.2% | 86.3 | 116 | 131 | 86.5 | 102 | 102 | 118
27 | CNC(=O)c1cc(Oc2ccc3nc(N[C@@H]4CCCC[C@H]4O)sc3c2)ccn1 | 87.4% and 93.2% | 89.4 | 100 | 99.1 | 89.2 | 99.5 | 90 | 83.2
28 | COc1ccc(O)cc1 [Mequinol] | 103% and 95.3% | 106 | 91.1 | 100 | 95.6 | 96.9 | 90.4 | 103
29 | CN[C@H]1CN(c2ccc3c(=O)c(C(=O)O)cn(-c4nccs4)c3n2)C[C@@H]1OC [Voreloxin (SNS-595) hydrochloride] | 74% and 88.4% | 79.8 | 20.8 | 36 | 21.3 | 7.31 | 15.6 | 19.9
30 | COc1ccc(C(=O)O)cc1O [Isovanillic acid] | 97.7% and 89.4% | 95.3 | 85.2 | 97.5 | 87.1 | 90.6 | 82.2 | 86.7
31 | O=C(O)c1cc(=O)[nH]c(=O)[nH]1 [Orotic acid (6-Carboxyuracil)] | 104% and 95.1% | 96.6 | 91.1 | 101 | 95.3 | 95.2 | 95.2 | 96.5
32 | Oc1cc(O)c2c(c1)OC(c1ccc(O)c(O)c1)C(O)C2 (single isomer, unassigned; (+)) [(+)-Catechin hydrate] | 103% and 94.1% | 103 | 106 | 103 | 104 | 104 | 104 | 108
33 | Cc1cc(Nc2cc(N3CCN(C)CC3)nc(/C=C/c3ccccc3)n2)n[nH]1 [ENMD-2076 L-(+)-Tartaric acid] | 22.5% and 29.7% | 22.9 | 34.8 | 30.7 | 2.93 | 6.51 | 7.71 | 14.7
34 | Cc1ccccc1N1C(=O)c2cc(S(N)(=O)=O)c(Cl)cc2NC1C (centres undefined) [Metolazone (Zaroxolyn)] | 104% and 99.9% | 96.7 | 96 | 99.7 | 99.5 | 97 | 101 | 98.3
35 | Cc1ccc(Sc2ccccc2N2CCNCC2)c(C)c1 | 2.01% and 3.74% | 2.31 | 6.07 | 11.2 | 3.31 | 3.18 | 0.2 | 0.89
36 | CC[C@H]1OC(=O)[C@@](C)(F)C(=O)[C@H](C)[C@@H](O[C@@H]2O[C@H](C)C[C@H](N(C)C)[C@H]2O)[C@](C)(OC)C[C@@H](C)C(=O)[C@H](C)[C@H]2N(CCCCn3cc(-c4cccc(N)c4)nn3)C(=O)O[C@]12C [Solithromycin] | 91% and 93.4% | 91.2 | 107 | 101 | 89.4 | 94.9 | 94.1 | 93.5
37 | CCC[C@@H]1C[C@@H](C(=O)N[C@@H]([C@H]2O[C@H](SC)[C@H](O)[C@@H](O)[C@H]2O)[C@H](C)Cl)N(C)C1 [Clindamycin] | 96.3% and 99.1% | 103 | 104 | 106 | 95.3 | 99.8 | 113 | 98.9
38 | N#CC[C@H](C1CCCC1)n1cc(-c2ncnc3[nH]ccc23)cn1 | 87.3% and 90% | 97.7 | 78 | 91 | 68.8 | 82.6 | 60.7 | 57.9
39 | C=CC(=O)Nc1cccc(C)c1Nc1ncc2cc(-c3c(Cl)c(OC)cc(OC)c3Cl)ccc2n1 | 29.7% and 25.7% | 35.1 | 47.6 | 55.7 | 6.84 | 4.93 | 6.53 | 11.9
40 | COc1cccc(-c2c(C)n(Cc3c(F)cccc3C(F)(F)F)c(=O)n(C[C@H](NCCCC(=O)O)c3ccccc3)c2=O)c1F [Elagolix Sodium] | 97% and 93% | 96.3 | 104 | 115 | 99 | 101 | 110 | 104
41 | O=C(c1ccc(F)cc1)N1CCCC(c2nc(-c3ccc(F)cc3)no2)C1 (centres undefined) | 75.7% and 78.6% | 76.6 | 66 | 73.9 | 80.1 | 84.1 | 64.8 | 72.7
42 | Cc1cc(/C=C/C#N)cc(C)c1Nc1ccnc(Nc2ccc(C#N)cc2)n1 [Rilpivirine] | 35.2% and 46.8% | 50.1 | 61.8 | 59.8 | 49.6 | 43.9 | 44.2 | 48
43 | Cn1cc(-c2cnn3c(N)c(Br)c([C@@H]4CCCNC4)nc23)cn1 | 42.2% and 58.8% | 25.3 | 50.4 | 61.6 | 12.8 | 7.07 | 9.84 | 11.1
